Results published in PubChem BioAssay (NCI).
This is part of a sample that, as a whole, favours compounds with a hit. Of some 79,000 tested, about 15% had one in any assay. Active and inactive are the calls of the source. Cut-off read from the data, not from the text of the source: active = growth inhibition above about 70%; inactive = the rest.

Experiments:
[1] = NCI Yeast Anticancer Drug Screen. Data for the rad50 strain (AID 155);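 note: 0% = growth of vehicle-only cultures of the same strain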; details: S. cerevisiae rad50 strain growth inhibition; at 50.0 µM; active compounds read high
In short: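 DNA repair mutant yeast, compound exposure, growth read-out; inhibition is taken relative to vehicle.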

[2] = NCI Yeast Anticancer Drug Screen. Data for the mec2-1 strain (AID 157); details: S. cerevisiae mec2-1 strain, at 50.0 µM, active compounds read high
In short: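 Readout is yeast growth inhibition, normalised to vehicle-treated controls, in the mec2-1 strain exposed to compound.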

[3] = NCI Yeast Anticancer Drug Screen. Data for the sgs1 mgt1 strain (AID 161);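 note: 0% = growth of cultures given vehicle only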; details: S. cerevisiae sgs1 mgt1 strain, at 50.0 µM, active compounds read high
In short: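 Growth of a repair-deficient yeast mutant was monitored after compound treatment and expressed as inhibition relative to vehicle-treated cultures.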

[4] = NCI Yeast Anticancer Drug Screen. Data for the cln2 rad14 strain (AID 165);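 note: 0% = growth equal to vehicle treated cultures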; details: S. cerevisiae cln2 rad14 strain, at 50.0 µM, active compounds read high
In short: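 Relative to vehicle controls, growth inhibition of compound-treated cln2 rad14 yeast was recorded.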

[5] = NCI Yeast Anticancer Drug Screen. Data for the bub3 strain (AID 167); details: S. cerevisiae bub3 mutant strain, at 50.0 µM, active compounds read high
In short: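 In this screen, a yeast mutant lacking normal mitotic checkpoint function is challenged with compound. Relative growth versus vehicle gives the inhibition value.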

[6] = NCI Yeast Anticancer Drug Screen. Data for the mlh1 rad18 strain (AID 175); details: S. cerevisiae mlh1 rad18 strain growth inhibition; at 50.0 µM; active compounds read high
In short: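 Test agents were incubated with a yeast strain of defined genotype (DNA damage repair defect). Inhibition of growth was derived by comparison with vehicle-exposed cultures.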

Measured: growth inhibition

O=C(Cc1ccccc1)NCc1ccc(Cl)cc1
inactive: [1] 3.75% | [2] 18.2% | [3] 34.1% | [4] -5.7% | [5] 41.1% | [6] 27.4%

NC(=O)c1ccccc1NC(=O)CCCOc1ccccc1
inactive: [1] -11.5% | [2] 8.35% | [3] 16.8% | [4] -5.8% | [5] -14.3% | [6] 9.2%

O=C(O)C(NCCNC(C(=O)O)c1ccccc1)c1ccccc1 (configuration not stated)
inactive: [1] 24.2% | [2] 6.7% | [3] 19% | [4] 38.6% | [5] 15.2% | [6] 3.4%

Cc1ccc2ccc(=O)oc2c1
inactive: [1] 7.9% | [2] 1.05% | [3] 2.85% | [4] 7.45% | [5] 13.8% | [6] 6.85%

Cc1cccc(OCC(O)CN(Cc2ccsc2)c2ccccn2)c1 (configuration not stated)
inactive: [1] 18.4% | [2] 16.4% | [3] 18.2% | [4] 37.3% | [5] 14.9% | [6] 8.2%

Cc1c([N+](=O)[O-])cc(C(C)(C)C)c(OC(=O)C(C)(C)C)c1[N+](=O)[O-]
active: [5] 92.4%
inactive: [1] 53.4% | [2] 44.9% | [3] 59.8% | [4] 41.5% | [6] 54.3%

CC(c1ccccc1)c1ccc2ccccc2c1C(=O)O (configuration not stated)
active: [4] 82%
inactive: [1] 39.8% | [2] 43.2% | [3] 42.6% | [5] 29.6% | [6] 64.8%

NC(N)=NS(=O)(=O)c1ccc(Nc2c3ccccc3nc3c(C(=O)NNCCO)cccc23)cc1
inactive: [1] -10.1% | [2] -2.85% | [3] 25.6% | [4] -7.7% | [5] 15.9% | [6] -1.65%

O=C(NC1C=Nc2ccc([N+](=O)[O-])cc2NC1=O)c1ccc(Cl)cc1 (configuration not stated)
inactive: [1] 13.2% | [2] 7.8% | [3] 7.35% | [4] -18% | [5] -1.85% | [6] -8.5%

CC(C)C(=O)OCC1OC(n2cnc3c(=S)nc[nH]c32)C(OC(=O)C(C)C)C1OC(=O)C(C)C (configuration not stated)
inactive: [1] -6.8% | [2] 2.2% | [3] 2.4% | [4] -13.4% | [5] -9.55% | [6] 2.1%

Cn1c2c(cc(-c3ccccc3)c1=O)COc1ccccc1-2
inactive: [1] 31.1% | [2] -13.9% | [3] 26.2% | [4] 2.45% | [5] 23.7% | [6] 24.1%

Cc1cc(N(CCC#N)CCC#N)ccc1/C=C1N=C(/C=C/c2ccccc2)N(c2ccc(S(N)(=O)=O)cc2)C\1=O
inactive: [1] 0.75% | [2] -0.2% | [3] -18.8% | [4] 0.6% | [5] -21.1% | [6] -3.9%

CCC(=O)c1cccc(-c2ccccc2)c1C
inactive: [1] 7% | [2] -13.5% | [3] -2.5% | [4] 4.25% | [5] 11.7% | [6] 11.5%

C#CC1(NC(=O)c2ccccc2C(=O)Nc2cccc(C(F)(F)F)c2)CCCCC1
inactive: [1] -12.9% | [2] -19.1% | [3] -14.2% | [4] 11.3% | [5] -20.1% | [6] -14.2%

Cc1cc[n+]2c(c1)-c1cc(C)cc[n+]1CC2
inactive: [1] 26.7% | [2] 1.15% | [3] 14.3% | [4] -10.8% | [5] 0.6% | [6] 6.3%

CCCCCCC(/C=N/Nc1ccccn1)=C\c1ccccc1
inactive: [1] -5.05% | [2] -0.95% | [3] 2.55% | [4] -7.6% | [5] -4.1% | [6] -21.9%

Nc1nc(-c2ccccc2)[nH]c(=O)n1
inactive: [1] -3.3% | [2] -0.45% | [3] -37% | [4] -62.8% | [5] -22.4% | [6] -33%

COc1ccc(OC)c(/C=C/C2=C(C)C(=O)CC(c3cc(OC)ccc3OC)C2C)c1 (configuration not stated)
inactive: [1] 4.3% | [2] 12.3% | [3] 28.3% | [4] 8.75% | [5] 2.35% | [6] 4.3%

Cc1ccc(S(=O)(=O)Oc2c([N+](=O)[O-])cc(-c3ccccc3)cc2[N+](=O)[O-])cc1
inactive: [1] 47.8% | [2] 37.4% | [3] 63% | [4] 34.5% | [5] 0.7% | [6] 31%

C[N+]1=C(/C=C/c2ccnc3c(O)cccc23)C(C)(C)c2ccccc21
inactive: [1] 10% | [2] 11.2% | [3] 2.45% | [4] -60.4% | [5] -6.4% | [6] 8.65%

O=C(OC1CCCCC1)C(=O)OC1CCCCC1
inactive: [1] 3.3% | [2] -2.3% | [3] 1.35% | [4] -37.2% | [5] -5.45% | [6] 14%

CN(CCSSCCN(C)/N=C/c1ccccc1)/N=C/c1ccccc1
inactive: [1] -30.6% | [2] -10% | [3] -26.7% | [4] -27.6% | [5] -10.7% | [6] -17.1%

Cc1nc(-c2cc([N+](=O)[O-])cc([N+](=O)[O-])c2)oc1-c1ccccc1
inactive: [1] -15.2% | [2] -1.95% | [3] -7.35% | [4] 13% | [5] -3.25% | [6] -3.4%

COc1cc(/C=C/c2ccnc3ccccc23)ccc1N(C)C
inactive: [1] 4.7% | [2] 24.8% | [3] 15.6% | [4] -32.3% | [5] 29.8% | [6] 24.7%

CCNC(=O)OCc1c(COC(=O)NCC)c(-c2ccc(Cl)c(Cl)c2)n2c1CCC2
inactive: [1] 27.4% | [2] 24.8% | [3] 35.4% | [4] 66.5% | [5] 10.4% | [6] 40.8%

Nc1cc2c(cc1Br)-c1ccc(Br)cc1C2=O
inactive: [1] -6.65% | [2] -6.65% | [3] -0.7% | [4] -30.2% | [5] 21.4% | [6] -5.25%

COC(=O)c1cccnc1F
inactive: [1] 3.9% | [2] -15.2% | [3] -14.7% | [4] -1.65% | [5] -30.2% | [6] -2.45%

Cc1coc2c1C1OC(=O)C3(C/C=C\C(C)C2)OC13 (configuration not stated)
inactive: [1] 0.15% | [2] -32.6% | [3] -2.55% | [4] -6.3% | [5] -13.9% | [6] -5.95%

O=C(O)C(Br)C1(Br)c2ccccc2-c2ccccc21 (configuration not stated)
active: [1] 99.3% | [2] 99.7% | [3] 99.7% | [4] 95.4% | [5] 97.3% | [6] 99.6%

O=C1CCCC/C(=C/c2ccccc2)N1
inactive: [1] 4.45% | [2] -7.2% | [3] -6.7% | [4] 12.8% | [5] -21.8% | [6] 7.85%

COc1cccc2c1oc(=O)c1ccccc12
inactive: [1] 9.55% | [2] -6.75% | [3] -19.6% | [4] -66.8% | [5] -2.35% | [6] -5.85%

CCCC(O)C(C)[N+](=O)[O-] (configuration not stated)
inactive: [1] 7.25% | [2] 4.5% | [3] -0.65% | [4] 4.75% | [5] 4.2% | [6] 0.6%

CN1CCc2[nH]nc(-c3n[nH]c4c3CN(C)CC4)c2C1
inactive: [1] 15.8% | [2] 0.85% | [3] 10.5% | [4] -0.05% | [5] -8.6% | [6] 13.6%

FC(F)(F)c1nc2ccccc2[nH]1
inactive: [1] 16.9% | [2] -1.4% | [3] 9.55% | [4] 14.8% | [5] -1.65% | [6] 13.3%

O=C(c1ccccc1)C1CCCCC1
inactive: [1] 1.05% | [2] -3.65% | [3] -6.25% | [4] 6.45% | [5] 4.4% | [6] -3.7%

COC(=O)C1(CC(=O)c2ccccc2)NC(=S)NC(=O)C1C#N (configuration not stated)
inactive: [1] 1.85% | [2] -13.9% | [3] -24.4% | [4] -15.8% | [5] -33.5% | [6] -3.35%

CC(C)(C)NC(=O)CCC1C(C(=O)NC(C)(C)C)C2(Cl)C(Cl)=C(Cl)C1(Cl)C2(Cl)Cl (configuration not stated)
inactive: [1] 6.2% | [2] 12% | [3] 1.6% | [4] 9.8% | [5] 15.6% | [6] -2.05%

c1ccc(Sc2cccc3c(-c4ccccc4)c4cccc5c4c(c23)C[S+]5c2ccccc2)cc1 (configuration not stated)
active: [1] 98.5% | [2] 99.1% | [3] 99.2% | [4] 98.5% | [5] 98.6% | [6] 98.8%

O=C(Nc1ccccc1Cl)c1ccc(F)cc1
inactive: [1] -2.25% | [2] -12.2% | [3] 15% | [4] 7.4% | [5] -21.4% | [6] -3.85%

CCOc1ccc(NC(=O)Nc2cccc(Cl)c2C)cc1
inactive: [1] 0.45% | [2] 9.25% | [3] 11.4% | [4] -13.8% | [5] 9.85% | [6] -20.6%

CCC(Oc1ccc(OC)c2c1C(=O)CCC2)C(=O)O (configuration not stated)
inactive: [1] 5.95% | [2] 1% | [3] -18.9% | [4] 11.4% | [5] -0.85% | [6] 7.55%

Cc1cc(=O)c2cc(Br)cc(Br)c2[nH]1
inactive: [1] 11.8% | [2] -13.8% | [3] 8.3% | [4] 0.05% | [5] 9.85% | [6] 12%
